In PubChem BioAssay AID1159580 (chemical genetic matrix, 2015):
Several values for one entry are separate records, joined by “and”; a condition that tells them apart may be missing. Equal entries are not always repeated. Out of some 5,500 compounds screened, about 2,000 (36%) were called active. Not shown: some 18% with an inconclusive outcome. No stated cut-off is given here; in the data, active means normalized growth mostly below about 0.91 (no sharp cut-off); inconclusive means no clear call, values can overlap the other calls; inactive means mostly above about 0.92. The list shows a part of the results.

Assay: chemical genetic growth profiling, strain panel (AID 1159580);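 further: tested at 20 µM; growth read once vehicle control cultures reached saturation at 30 °C; 1 = growth at the plate median or of vehicle wells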
Conditions: S. cerevisiae deletion strains, growth OD

Measured: normalized growth

NC[C@H]1O[C@H](O[C@H]2C(O[C@@H]3O[C@H](CO)[C@@H](O)[C@H]3O)[C@@H](O)[C@H](N)C[C@@H]2N)[C@H](N)[C@@H](O)[C@@H]1O (some centres not stated)
inactive: locus YAL013W, strain DEP1, stronger effect = lower value 1 | locus YAL021C, strain ccr4, stronger effect = lower value 1.02 | locus YAL026C, strain drs2, stronger effect = lower value 0.998 | locus YAL030W, strain snc1, stronger effect = lower value 0.994 | locus YBL061C, strain skt5, stronger effect = lower value 0.997 | locus YBR009C, strain hhf1, stronger effect = lower value 0.975 | locus YBR021W, strain FUR4, stronger effect = lower value 0.969 | locus YBR023C, strain chs3, stronger effect = lower value 0.995 | locus YBR171W, strain sec66, stronger effect = lower value 0.992 | locus YBR229C, strain ROT2, stronger effect = lower value 0.99 | locus YBR231C, strain swc5, stronger effect = lower value 0.998 | locus YBR279W, strain paf1, stronger effect = lower value 0.999 | locus YCL011C, strain gbp2, stronger effect = lower value 1 | locus YCL016C, strain dcc1, stronger effect = lower value 0.996 | locus YCL029C, strain bik1, stronger effect = lower value 0.987 | locus YCL061C, strain MRC1, stronger effect = lower value 0.989 | locus YCL069W, strain vba3, stronger effect = lower value 0.997 | locus YCR088W, strain abp1, stronger effect = lower value 0.998 | locus YDL005C, strain med2, stronger effect = lower value 1.01 | locus YDL035C, strain GPR1, stronger effect = lower value 1.01 | locus YDL040C, strain nat1, stronger effect = lower value 0.983 | locus YDL074C, strain BRE1, stronger effect = lower value 0.985 | locus YDL101C, strain DUN1, stronger effect = lower value 0.987 | locus YDL134C, strain PPH21, stronger effect = lower value 0.988 | locus YDL185W, strain tfp1, stronger effect = lower value 0.983 | locus YDL192W, strain arf1, stronger effect = lower value 0.996 | locus YDR001C, strain nth1, stronger effect = lower value 0.989 | locus YDR069C, strain doa4, stronger effect = lower value 0.99 | locus YDR101C, strain arx1, stronger effect = lower value 0.972 | locus YDR137W, strain rgp1, stronger effect = lower value 1.02 | locus YDR150W, strain NUM1, stronger effect = lower value 1 | locus YDR159W, strain sac3, stronger effect = lower value 0.982 | locus YDR162C, strain NBP2, stronger effect = lower value 1 | locus YDR195W, strain ref2 0.939 | locus YDR297W, strain sur2, stronger effect = lower value 0.99 | locus YDR318W, strain mcm21, stronger effect = lower value 0.996 | locus YDR334W, strain swr1, stronger effect = lower value 0.997 | locus YDR335W, strain msn5, stronger effect = lower value 0.994 | locus YDR388W, stronger effect = lower value 0.992 | locus YDR392W, strain spt3, stronger effect = lower value 0.918 | locus YDR502C, strain sam2, stronger effect = lower value 0.998 | locus YEL003W, strain gim4, stronger effect = lower value 1 | locus YEL037C, strain rad23, stronger effect = lower value 0.995 | locus YEL061C, strain CIN8 (second series), stronger effect = lower value 0.991 | locus YEL061C, strain CIN8, stronger effect = lower value 0.999 | locus YER015W, strain faa2, stronger effect = lower value 0.998 | locus YER016W, strain bim1, stronger effect = lower value 0.993 | locus YER110C, stronger effect = lower value 0.993 | locus YER111C, strain swi4, stronger effect = lower value 0.977 | locus YER155C, strain BEM2 (second series), stronger effect = lower value 0.974 | locus YER155C, strain BEM2, stronger effect = lower value 0.957 | locus YER167W, strain BCK2, stronger effect = lower value 1 | locus YFR010W, strain ubp6, stronger effect = lower value 0.999 | locus YGL078C, strain dbp3, stronger effect = lower value 0.988 | locus YGL086W, strain mad1, stronger effect = lower value 0.994 | locus YGL167C, strain pmr1, stronger effect = lower value 0.992 | locus YGL173C, strain kem1, stronger effect = lower value 1 | locus YGL227W, strain vid30, stronger effect = lower value 0.989 | locus YGL240W, strain doc1, stronger effect = lower value 0.991 | locus YGL248W, strain PDE1, stronger effect = lower value 0.994 | locus YGL253W, strain hxk2, stronger effect = lower value 0.985 | locus YGR078C, strain PAC10, stronger effect = lower value 0.994 | locus YGR135W, strain pre9, stronger effect = lower value 0.985 | locus YGR229C, strain SMI1, stronger effect = lower value 1.03 | locus YGR252W, strain gcn5, stronger effect = lower value 1.08 | locus YHR013C, strain ard1, stronger effect = lower value 0.976 | locus YHR027C, strain rpn1, stronger effect = lower value 1 | locus YHR030C, strain SLT2, stronger effect = lower value 0.994 and 0.986 | locus YHR079C, strain IRE1 (second series), stronger effect = lower value 0.983 | locus YHR079C, strain IRE1, stronger effect = lower value 0.993 | locus YHR094C, strain hxt1, stronger effect = lower value 0.99 | locus YHR129C, strain ARP1, stronger effect = lower value 0.986 | locus YHR142W, strain chs7, stronger effect = lower value 1.01 | locus YHR200W, strain rpn10, stronger effect = lower value 0.989 | locus YIL066C, strain RNR3, stronger effect = lower value 0.991 | locus YIL073C, strain SPO22, stronger effect = lower value 1.01 | locus YIL125W, strain kgd1, stronger effect = lower value 1 | locus YIR030C, strain dcg1, stronger effect = lower value 0.988 | locus YJL092W, strain hpr5, stronger effect = lower value 0.994 | locus YJL095W, strain BCK1 (second series), stronger effect = lower value 0.995 | locus YJL095W, strain BCK1, stronger effect = lower value 0.984 and 1.02 | locus YJL115W, strain asf1, stronger effect = lower value 0.995 | locus YJL129C, strain trk1, stronger effect = lower value 1 | locus YJL134W, strain LCB3, stronger effect = lower value 0.992 | locus YJL154C, strain vps35, stronger effect = lower value 0.986 | locus YJL164C, strain tpk1, stronger effect = lower value 1 | locus YJL166W, strain qcr8, stronger effect = lower value 1.01 | locus YJL168C, strain set2, stronger effect = lower value 0.986 | locus YJL187C, strain SWE1 (second series), stronger effect = lower value 0.991 | locus YJL187C, strain SWE1, stronger effect = lower value 0.997 | locus YJR043C, strain POL32, stronger effect = lower value 0.994 | locus YJR066W, strain TOR1, stronger effect = lower value 0.93
